A number with no mark means an inactive call. The source made the active and inactive calls. No stated cut-off is given here; in the data, active means fold change mostly below about -2 (no sharp cut-off); inactive means mostly above about -1.8.
Test: modulation of TERT promoter-driven luciferase – cell-based, luciferase reporter, human, primary screen (AID 1259240)
Details: A2780 TERT promoter luciferase reporter, 16 h; at 20 µM, fold versus average of vehicle-only wells

Question: For `COCCN1C(=O)C(=O)/C(=C(\O)c2ccc(OC)cc2)C12C(=O)N(C)c1ccccc12` (centres undefined), which fold change is on record?
Answer: Its fold change is -1.95.

Question: For `COc1cc2cc(=O)[nH]c(C)c2cc1OC`, which fold change is on record?
Answer: Its fold change is 1.08.

Question: With `COC(=O)c1nc2n(n1)C(c1ccc(C)cc1)C1=C(CCCC1=O)N2` (centres undefined) as the compound, how does the outcome read?
Answer: The outcome was “inactive”.

Question: For `Cc1nc2c3ccccc3nc(NNC(=O)CCC(=O)N3CCCC(C)C3)n2n1` (centres undefined), which fold change is on record?
Answer: The fold change was -1.02.

Question: With `CCCCN(CC)CCNS(=O)(=O)c1cccc2cccnc12` as the compound, how does the fold change read?
Answer: The fold change was -1.21.

Question: For `CCc1nnc(NC(=O)CSc2ncnc3ccccc23)s1`, which fold change is on record?
Answer: The fold change was 1.11.

Question: For `O=c1oc2cc(O)ccc2cc1S(=O)(=O)c1ccc(Cl)cc1`, which fold change is on record?
Answer: Its fold change is -2.04 (active).

Question: For `O=C(CSc1ncnc2ccccc12)NCc1ccc2c(c1)OCO2`, which fold change is on record?
Answer: Its fold change is -1.09.

Question: Which fold change does the source give for `O=C(CN1C(=O)c2ccccc2S1(=O)=O)N1CCN(c2cccc(Cl)c2)CC1` here?
Answer: The fold change was -1.25.

Question: For `O=C(O)c1cc(S(=O)(=O)O)cc(Nc2c3ccccc3nc3ccccc23)c1O`, which fold change is on record?
Answer: Its fold change is -1.04.

Question: Which fold change does the source give for `CC1Cc2ccccc2N1S(=O)(=O)c1cccc2cccnc12` (centres undefined) here?
Answer: The fold change was -2.15 (active).

Question: Which fold change does the source give for `CCOC(=O)C1=C(CS(=O)(=O)c2ccc(Cl)cc2)NC(=O)NC1c1ccc(OCC)cc1` (centres undefined) here?
Answer: The fold change was 1.7.

Question: With `CC(=O)c1ccc2c(c1)c1ccccc1n2C` as the compound, how does the fold change read?
Answer: Its fold change is -3.04 (active).

Question: Which fold change does the source give for `COc1ccccc1/C=c1\sc2nc(-c3cc(OC)c(OC)c(OC)c3)nn2c1=O` here?
Answer: Its fold change is -1.32.

Question: Which fold change does the source give for `CCOc1cccc2cc(S(=O)(=O)c3ccc(C(C)(C)C)cc3)c(=O)oc12` here?
Answer: The fold change was -1.2.

Question: For `Cc1csc(NC(=O)C2CCCN2S(=O)(=O)c2cccc3cccnc23)n1` (centres undefined), which fold change is on record?
Answer: The fold change was -1.27.

Question: With `Cc1nnc(SCc2nc(-c3ccc(Cl)cc3)no2)n1-c1ccccc1` as the compound, how does the fold change read?
Answer: The fold change was -1.9.

Question: For `COc1ccc(-c2cc3ccccc3n2CC(O)CN2CCN(CCO)CC2)cc1` (centres undefined), which fold change is on record?
Answer: The fold change was -1.49.

Question: Which fold change does the source give for `Cc1ccc(S(=O)(=O)N2N=C(c3ccc(NS(C)(=O)=O)cc3)CC2c2ccco2)cc1` (centres undefined) here?
Answer: Its fold change is -1.45.

Question: For `O=c1c(O)c(-c2ccc3c(c2)OCO3)oc2ccccc12`, which fold change is on record?
Answer: The fold change was 1.

Question: With `CC(=O)Oc1ccc(/C=c2\sc3nc(-c4ccco4)nn3c2=O)cc1` as the compound, how does the fold change read?
Answer: The fold change was -1.31.

Question: For `Cc1ccc(N2C(=O)c3n[nH]c(C)c3C2c2ccccc2F)cc1` (centres undefined), which fold change is on record?
Answer: The fold change was 1.63.

Question: Which fold change does the source give for `O=C(NC1CCCC1)c1ccc(CNc2c(NC3CCCC3)c(=O)c2=O)cc1` here?
Answer: Its fold change is 1.06.

Question: For `c1ccc2c(NCCCN3CCOCC3)c3c(nc2c1)CCCC3`, which fold change is on record?
Answer: Its fold change is -1.45.

Question: With `COc1cccc(CNc2nc3ccccc3n3cnnc23)c1` as the compound, how does the fold change read?
Answer: The fold change was 1.12.

Question: Which fold change does the source give for `CCC(=O)Nc1nc2nc(C(C)(C)C)cc(=O)n2[nH]1` here?
Answer: The fold change was -1.74.

Question: Which fold change does the source give for `Cc1cc(C)c2sc(-c3ccccc3)cc(=O)c2c1` here?
Answer: The fold change was -37 (active).

Question: For `O=C(Cn1c(=O)oc2cc(S(=O)(=O)N3CCc4ccccc43)ccc21)NC1CCCC1`, which fold change is on record?
Answer: The fold change was -1.1.

Question: For `O=C(O)c1ccc(CNc2c(N3CCOCC3)c(=O)c2=O)cc1`, which fold change is on record?
Answer: The fold change was 1.05.

Question: With `CCOC(=O)N1CCC(Nc2c(NCCN3CCCCC3CC)c(=O)c2=O)CC1` (centres undefined) as the compound, how does the fold change read?
Answer: Its fold change is -1.19.

Question: With `Cc1ccc(N2CC(O)=C(c3nc4ccccc4c(=O)[nH]3)C2=N)cc1C` as the compound, how does the outcome read?
Answer: Its outcome is “inactive”.

Question: For `CSc1ccc(CCNc2ccc3nnc(-c4ccccc4)n3n2)cc1`, which fold change is on record?
Answer: The fold change was 1.07.

Question: With `Nc1cc(-c2ccccc2)nn1S(=O)(=O)c1ccc(Br)cc1` as the compound, how does the fold change read?
Answer: The fold change was 1.63.

Question: With `CC(C)Cc1cc(C(=O)Nc2cnn(Cc3ccc(F)cc3)c2)no1` as the compound, how does the fold change read?
Answer: The fold change was -1.44.

Question: With `CC1CCC[C@@H](C)N1C(=O)Cc1ccc(NC2=NC3CS(=O)(=O)CC3S2)cc1` (some centres undefined) as the compound, how does the fold change read?
Answer: Its fold change is -1.64.

Question: Which fold change does the source give for `CN(C(=O)c1ccc2c(=O)n3c(nc2c1)CCCCC3)c1ccc(F)cc1` here?
Answer: Its fold change is -1.12.

Question: Which fold change does the source give for `O=C(CCSc1nc(-c2ccc3c(c2)OCO3)cc(C(F)(F)F)n1)N1CCCCC1` here?
Answer: Its fold change is -1.15.

Question: With `C=CCn1c(SCC(=O)N2CCCCC2)nc2sc3c(c2c1=O)CCC3` as the compound, how does the fold change read?
Answer: Its fold change is -1.53.

Question: Which outcome does the source give for `COc1cc(-c2nc3cnccn3c2NC2CCCCC2)ccc1O` here?
Answer: The outcome was “inactive”.

Source: PubChem BioAssay AID1259240 (Keith Lab, Institute of Cancer Science, University of …, 2017)
